The campaign covered roughly 39,000 compounds. About 3,300 (8.5%) were called active. This excerpt belongs to a sample that is enriched for actives.
test system: HepG2; experiment: cytotoxicity call (relative viability < 0.9); conditions: 10 µM

SMILES | cytotoxicity call
Cc1ccc(S(=O)(=O)N(C)C[C@H]2Oc3ccc(NS(=O)(=O)c4cn(C)cn4)cc3C(=O)N([C@H](C)CO)C[C@H]2C)cc1 | inactive
Cc1noc(C)c1S(=O)(=O)Nc1ccc2c(c1)C(=O)N([C@H](C)CO)C[C@H](C)[C@H](CN(C)C(=O)Nc1ccc(F)cc1)OCCCC[C@H](C)O2 | inactive
COc1cc(CC=Cc2ccccc2)c(OC)cc1O | inactive
COCC#Cc1cnc2c(c1)C(=O)N([C@H](C)CO)C[C@@H](C)[C@H](CN(C)C(=O)c1cnccn1)O2 | inactive
O=C(N/N=C/[C@H](O)[C@@H](O)[C@@H](O)[C@H](O)CO)c1ccccn1 | inactive
C[C@H](CO)N1C[C@H](C)[C@@H](CN(C)C(=O)Nc2ccc3c(c2)OCO3)OCCCC[C@H](C)Oc2ccc(NC(=O)Nc3ccc(C(F)(F)F)cc3)cc2C1=O | inactive
C=C/C=C/[C@H]1C(=C)CN([C@H](Cc2ccc(-n3cc(COc4ccccc4/C=C(C)/C=C/C(=O)NO)nn3)cc2)C(=O)OC)[C@@H]1[C@H](O)Cc1ccccc1 | inactive
C[C@H]1CN([C@@H](C)CO)C(=O)c2cc(NC(=O)NC3CCCCC3)ccc2O[C@@H]1CN(C)Cc1ccc(C(F)(F)F)cc1 | inactive
O=C(C[C@H]1C[C@@H]2c3cc(NC(=O)c4ccc5c(c4)OCO5)ccc3O[C@@H]2[C@H](CO)O1)NCc1ccc(Oc2ccccc2)cc1 | inactive
CS(=O)(=O)N1C[C@H](O)COC[C@@H]2O[C@@H](CC(=O)NCc3ccccc3)CC[C@H]21 | inactive
Cl.NCCCCC(N)C(=O)O (centres undefined) | inactive
CCOC(=O)CSc1nnc2c3sc4nc(N5CCOCC5)c5c(c4c3ncn12)CC(C)(C)OC5 | active
C[C@@H]1CCCCO[C@H](CN(C)Cc2ccc3c(c2)OCO3)[C@H](C)CN([C@H](C)CO)C(=O)c2cc(NC(=O)C3CCCCC3)ccc2O1 | active
COc1cccc(S(=O)(=O)Nc2ccc3c(c2)[C@H]2C[C@H](CC(=O)NC4CCCCC4)O[C@@H](CO)[C@H]2O3)c1 | inactive
C[C@@H]1CN([C@H](C)CO)C(=O)c2cc(NC(=O)CCCN(C)C)ccc2O[C@@H]1CN(C)S(=O)(=O)c1cn(C)cn1 | inactive
CN(C)CCCN1C(=O)[C@@]2(Cc3ccccc31)c1ccccc1C(=O)N(C1CCCCC1)[C@H]2c1ccc(CO)cc1 | inactive
CC#CC(=O)NS(=O)(=O)c1ccccc1 | inactive
CCN(CCCCOC(=O)c1ccc(OC)c(OC)c1)C(C)Cc1ccc(OC)cc1.Cl (centres undefined) | active
COc1ccc(C[C@@H]2c3cc(OC)c(OC)cc3CC[N@+]2(C)CCC(=O)OCCCCCOC(=O)CC[N@@+]2(C)CCc3cc(OC)c(OC)cc3[C@H]2Cc2ccc(OC)c(OC)c2)cc1OC | active
C[C@@H]1CN([C@H](C)CO)C(=O)c2cc(NS(=O)(=O)c3ccc(Cl)cc3)ccc2O[C@@H](C)CCCCO[C@@H]1CN(C)C(=O)NC1CCCCC1 | active
COc1ccc(NC(=O)Nc2ccc3c(c2)CC(=O)N([C@H](C)CO)C[C@@H](C)[C@H](CN(C)Cc2ccc(Cl)c(Cl)c2)O3)cc1 | active
N#C/C(=C\c1cccs1)c1csc2ccc(Cl)cc12 | inactive
C[C@@H]1CN([C@@H](C)CO)C(=O)Cc2cc(NC(=O)C3CCCCC3)ccc2O[C@@H]1CN(C)Cc1ccc(-c2ccccc2)cc1 | active
C[C@@H]1CN([C@H](C)CO)C(=O)c2cc(NS(=O)(=O)c3ccc(Cl)cc3)ccc2O[C@@H](C)CCCCO[C@H]1CN(C)Cc1ccc(C(F)(F)F)cc1 | active
C[C@H](CO)N1C[C@H](C)[C@@H](CN(C)C(=O)Nc2ccc3c(c2)OCO3)OCCCC[C@H](C)Oc2ccc(NS(=O)(=O)c3ccc(Cl)cc3)cc2C1=O | inactive
C[C@@H]1CN([C@@H](C)CO)C(=O)Cc2cc(NC(=O)Nc3ccc(C(F)(F)F)cc3)ccc2O[C@@H]1CN(C)Cc1ccc(Oc2ccccc2)cc1 | active
O=C1CCC(C(=O)O)CC1 | inactive

SMILES | cytotoxicity call
COc1ccc(S(=O)(=O)Nc2ccc3c(c2)C(=O)N([C@@H](C)CO)C[C@@H](C)[C@H](CN(C)Cc2ccc(C(F)(F)F)cc2)OCCCC[C@H](C)O3)cc1 | active
COc1ccc(S(=O)(=O)Nc2cccc3c2O[C@@H](CN(C)C(=O)Nc2cccc4ccccc24)[C@H](C)CN([C@@H](C)CO)C3=O)cc1 | active
Cc1noc(C)c1S(=O)(=O)Nc1ccc2c(c1)C(=O)N([C@@H](C)CO)C[C@@H](C)[C@@H](CN(C)Cc1ccc3c(c1)OCO3)O2 | inactive
Fc1cccc(-c2csc(COc3ccccc3Cl)n2)c1 | inactive
C[C@@H]1CCCCO[C@@H](CN(C)S(=O)(=O)c2ccccc2)[C@H](C)CN([C@H](C)CO)C(=O)c2cc(NC(=O)CCC(F)(F)F)ccc2O1 | inactive
O=C(NCCCO)C(=O)NC[C@H]1COc2ccccc2O1 | inactive
C[C@H](CO)N1C[C@H](C)[C@@H](CN(C)Cc2ccc3c(c2)OCO3)OCCCC[C@H](C)Oc2ccc(NS(=O)(=O)c3ccccc3)cc2C1=O | inactive
C[C@H]1CN([C@@H](C)CO)C(=O)c2cc(NC(=O)Nc3ccc4c(c3)OCO4)ccc2O[C@@H]1CN(C)C(=O)Nc1cccc2ccccc12 | inactive
C[C@H]1CCCCO[C@@H](CN(C)C(=O)Nc2cccc3ccccc23)[C@@H](C)CN([C@@H](C)CO)C(=O)c2cc(NC(=O)C3CCCCC3)ccc2O1 | inactive
O=C1O[C@H](c2ccccc2)[C@H](c2ccccc2)N2[C@H]1[C@@H](C(=O)N1CCCCCCC1)[C@]1(C(=O)Nc3ccc(C#CC4=CCCCC4)cc31)[C@H]2c1ccccc1OCCO | inactive
COc1ccc(NC(=O)N(C)C[C@H]2OCCCC[C@@H](C)Oc3ccc(NC(=O)Cc4ccccc4)cc3C(=O)N([C@@H](C)CO)C[C@H]2C)cc1 | inactive
C[C@H](CO)N1C[C@H](C)[C@@H](CN(C)C(=O)Nc2ccc3c(c2)OCO3)Oc2ccc(NC(=O)CCCN(C)C)cc2C1=O | inactive
COc1ccc(cc1)CN1C[C@]2(CN(C2)C(=O)Cc2ccncc2)c2c([nH]c3cc(ccc23)OC)[C@H]1CO | inactive
C[C@@H]1CN([C@H](C)CO)C(=O)c2cc(NS(=O)(=O)c3ccc(F)cc3)ccc2O[C@H]1CN(C)S(=O)(=O)c1ccc(F)cc1 | inactive
C[C@@H]1CN([C@H](C)CO)C(=O)Cc2cc(NC(=O)NC3CCCCC3)ccc2O[C@@H]1CN(C)Cc1ccc(Oc2ccccc2)cc1 | active
CCCN(CCC)S(=O)(=O)c1ccc(C(=O)N(c2cccc(SC)c2)[C@H]2OC(=O)c3ccccc32)cc1 | inactive
C[C@@H]1CN([C@H](C)CO)C(=O)c2cc(-c3cccc(C(=O)N(C)C)c3)cnc2O[C@H]1CN(C)S(=O)(=O)c1cccc(F)c1 | inactive
CCS(=O)(=O)N1C[C@]2(CN(C2)C(=O)Nc2ccc(cc2F)F)c2c(n(c3cc(ccc23)OC)C)[C@@H]1CO | inactive
C[C@@H]1CCCCO[C@@H](CN(C)C(=O)C2CCCCC2)[C@@H](C)CN([C@H](C)CO)C(=O)c2cc(NC(=O)c3ccncc3)ccc2O1 | inactive
Cc1noc(C)c1S(=O)(=O)Nc1ccc2c(c1)CC(=O)N([C@H](C)CO)C[C@H](C)[C@H](CN(C)S(C)(=O)=O)O2 | inactive
COc1ccc(S(=O)(=O)Nc2ccc3c(c2)CC(=O)N([C@@H](C)CO)C[C@H](C)[C@@H](CN(C)C(=O)Nc2c(C)noc2C)O3)cc1 | inactive
Cc1noc(C)c1S(=O)(=O)Nc1cccc2c1O[C@H](CN(C)C(=O)NC1CCCCC1)[C@H](C)CN([C@H](C)CO)C2=O | inactive
Nc1ncnc2c1ncn2CCO | inactive
CC(C)=CCC1=C(O)C(=O)c2ccccc2C1=O | inactive
C[C@H](CO)N1C[C@H](C)[C@H](CN(C)Cc2ccc(-c3ccccc3)cc2)Oc2c(NS(=O)(=O)c3ccc(F)cc3)cccc2C1=O | active
CC(C)C#Cc1ccc2c(c1)O[C@H](CN(C)S(=O)(=O)c1cn(C)cn1)[C@@H](C)CN([C@@H](C)CO)S2(=O)=O | inactive
COc1c(C)c2c(c(O)c1CC=C(C)CCC(=O)O)C(=O)OC2 | active

SMILES | cytotoxicity call
NCc1cnc(Nc2ccccc2)nc1 | inactive
Cc1noc(C)c1NC(=O)Nc1ccc2c(c1)C(=O)N([C@H](C)CO)C[C@H](C)[C@H](CN(C)S(=O)(=O)c1ccccc1)OCCCC[C@H](C)O2 | inactive
C[C@]12CC3CC(N)(C1)C[C@@](C)(C3)C2 | inactive
Nc1ncn([C@H]2C[C@H](O)[C@@H](CO)O2)c(=O)n1 | inactive
Cc1noc(C)c1S(=O)(=O)Nc1ccc2c(c1)C(=O)N([C@@H](C)CO)C[C@@H](C)[C@H](CN(C)S(=O)(=O)c1cn(C)cn1)OCCCC[C@@H](C)O2 | inactive
C[C@H](CO)N1C[C@H](C)[C@@H](CN(C)C(=O)C2CCOCC2)Oc2ncc(C#CCc3ccccc3)cc2C1=O | inactive
C[C@H](CO)N1C[C@H](C)[C@H](CN(C)C(=O)Nc2ccc(F)cc2)OCCCC[C@H](C)Oc2ccc(NC(=O)C3CCCC3)cc2C1=O | inactive
CN(C)Cc1cn(CC[C@@H]2CC[C@@H](NC(=O)Cc3cccnc3)[C@@H](CO)O2)nn1 | inactive
C[C@@H]1CCCCO[C@@H](CN(C)S(=O)(=O)c2ccc(Cl)cc2)[C@@H](C)CN([C@@H](C)CO)C(=O)c2cc(NC(=O)Nc3ccc4c(c3)OCO4)ccc2O1 | inactive
Cc1ccc(S(=O)(=O)N(C)C[C@H]2Oc3c(NS(=O)(=O)c4ccc(F)cc4)cccc3C(=O)N([C@H](C)CO)C[C@@H]2C)cc1 | inactive
C[C@@H]1CCCCO[C@@H](CN(C)C(=O)Nc2ccc(C(F)(F)F)cc2)[C@H](C)CN([C@H](C)CO)C(=O)c2cc(NC(=O)Cc3ccccc3)ccc2O1 | active
c1ccc(-c2nc(-c3cccs3)[nH]c2-c2ccccc2)cc1 | inactive
C[C@@H]1CN([C@H](C)CO)C(=O)c2cccc(N(C)C)c2O[C@H]1CN(C)S(C)(=O)=O | inactive
Cc1ccc(S(=O)(=O)Nc2ccc3c(c2)C(=O)N([C@H](C)CO)C[C@@H](C)[C@H](CN(C)C(=O)Nc2cccc4ccccc24)OCCCC[C@@H](C)O3)cc1 | active
C[C@H]1CN([C@@H](C)CO)C(=O)c2cc(NC(=O)C3CCCCC3)ccc2O[C@@H]1CN(C)Cc1ccc(C(F)(F)F)cc1 | inactive
C[C@H]1CCCCO[C@@H](CN(C)Cc2ccncc2)[C@@H](C)CN([C@@H](C)CO)C(=O)c2cc(NC(=O)Nc3ccc(F)cc3)ccc2O1 | inactive
O=C(N1CCOCC1)[C@@]1(CCS(=O)(=O)c2ccccc2)COC(c2ccc(OCCCO)cc2)=N1 | inactive
C[C@H](CO)N1C[C@H](C)[C@@H](CN(C)Cc2ccc(C(F)(F)F)cc2)OCCCC[C@H](C)Oc2ccc(NC(=O)Nc3ccc(F)cc3)cc2C1=O | inactive
COc1ccc(NC(=O)Nc2ccc3c(c2)C(=O)N([C@@H](C)CO)C[C@@H](C)[C@H](CN(C)S(=O)(=O)c2ccccc2)OCCCC[C@@H](C)O3)cc1 | inactive
C[C@@H]1CN([C@@H](C)CO)C(=O)c2cccc(NS(=O)(=O)c3ccc(F)cc3)c2O[C@H]1CN(C)Cc1ccc(Cl)c(Cl)c1 | inactive
O=C(C[C@H]1C[C@H]2c3cc(NC(=O)NC4CCCC4)ccc3O[C@H]2[C@@H](CO)O1)NCc1ccc(-c2ccccc2)cc1 | inactive
C[C@@H]1CN([C@@H](C)CO)C(=O)c2cc(NC(=O)Nc3ccc4c(c3)OCO4)ccc2O[C@@H](C)CCCCO[C@H]1CN(C)Cc1ccc(C(F)(F)F)cc1 | inactive
C[C@H](CO)N1C[C@H](C)[C@H](CN(C)S(=O)(=O)c2ccc(F)cc2)Oc2ncc(Br)cc2C1=O | inactive
C=C/C=C/[C@@H]1C(=C)CN([C@@H](Cc2ccccc2)C(=O)OC)[C@H]1[C@@H](O)CCn1cc(-c2ccc(C(=O)NO)s2)nn1 | inactive
C[C@@H]1CCCCO[C@H](CN(C)C(=O)Nc2ccc(C(F)(F)F)cc2)[C@H](C)CN([C@@H](C)CO)C(=O)c2cc(NC(=O)Nc3ccccc3)ccc2O1 | inactive

— the antibiotic and cytotoxicity screens of Wong et al. (2023)
